From PubChem BioAssay (NCI)
The panel holds about 83,000 compounds, 20% with a hit somewhere; the sample as a whole holds those more often.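 Cell lines were cultured in 96-well plates, exposed to a single compound concentration, and assessed for percent growth 48 hours later.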 The source made the active and inactive calls. The calls were made as follows: active = growth percent below 10; inactive = the rest.

Columns and labels:
Test in all cases: NCI-60 one-dose screen, 48 h (100 = growth as untreated, 0 = no growth, -100 = all killed)
Settings in all cases: 10 µM unless noted
NCI-H23 lung = system: NCI-H23 lung
NCI-H226 lung = system: NCI-H226 lung
NCI-H322M lung = system: NCI-H322M lung
HOP-62 NSCLC = system: HOP-62 NSCLC
NCI-H460 lung = system: NCI-H460 lung
HOP-92 NSCLC = system: HOP-92 NSCLC
NCI-H522 lung = system: NCI-H522 lung
A549/ATCC NSCLC = system: A549/ATCC NSCLC
786-0 renal = system: 786-0 renal
COLO 205 colon = system: COLO 205 colon

Measured: growth

c1ccc(Nc2nc(-c3ccccc3)c[se]2)cc1
inactive: NCI-H23 lung 87.2% | NCI-H226 lung 81.4% | NCI-H322M lung 69.8% | HOP-62 NSCLC 69.8% | NCI-H460 lung 100% | HOP-92 NSCLC 59.8% | NCI-H522 lung 68.6% | A549/ATCC NSCLC 87.5% | 786-0 renal 93% | COLO 205 colon 104%

ClCCN(CCCl)c1ccc(/C=N\N=C\c2ccc(N(CCCl)CCCl)cc2)cc1
inactive: NCI-H23 lung 62% | NCI-H226 lung 28.9% | NCI-H322M lung 74.2% | HOP-62 NSCLC 39.1% | NCI-H460 lung 14.7% | HOP-92 NSCLC 76.7% | NCI-H522 lung 11.1% | A549/ATCC NSCLC 13.6% | 786-0 renal 31.7% | COLO 205 colon 37.4%

COC(=O)C1OC(Oc2ccc(N(CCCl)CCCl)cc2)C(OC(C)=O)C(OC(C)=O)C1OC(C)=O (stereo not given)
inactive: NCI-H23 lung 92.9% | NCI-H226 lung 96.7% | NCI-H322M lung 108% | HOP-62 NSCLC 94.4% | NCI-H460 lung 29.3% | HOP-92 NSCLC 78% | NCI-H522 lung 67.9% | A549/ATCC NSCLC 75.9% | 786-0 renal 75% | COLO 205 colon 95.3%

CC(=O)O[C@H]1CC[C@@]2(C)C(=CC[C@H]3[C@@H]4C[C@@H](N5CC5)[C@H](C(C)=O)[C@@]4(C)CC[C@@H]32)C1
inactive: NCI-H23 lung 98.5% | NCI-H226 lung 92.2% | NCI-H322M lung 110% | HOP-62 NSCLC 83.4% | NCI-H460 lung 93.2% | HOP-92 NSCLC 80.7% | NCI-H522 lung 88.7% | A549/ATCC NSCLC 100% | 786-0 renal 101% | COLO 205 colon 99.2%

COC(=O)[C@H](Cc1c[nH]c2ccccc12)NC(=O)[C@@H](OC)[C@@H]1Cc2cc3cc(OC4CC(OC5CC(O)C(O)C(C)O5)C(O)C(C)O4)c(C)c(O)c3c(O)c2C(=O)[C@H]1OC1CC(OC2CC(OC3CC(C)(O)C(O)C(C)O3)C(O)C(C)O2)C(O)C(C)O1 (stereo not given in full)
inactive: A549/ATCC NSCLC 12.7%
active: NCI-H23 lung -20.3% | NCI-H226 lung -38.6% | NCI-H322M lung 6.45% | HOP-62 NSCLC 9.74% | NCI-H460 lung 6.58% | HOP-92 NSCLC -13.9% | NCI-H522 lung -28.2% | 786-0 renal 1.54% | COLO 205 colon -39.5%

O=[N+]([O-])c1ccc([Se]C2CCCCC2Cl)c([N+](=O)[O-])c1 (stereo not given)
inactive: NCI-H23 lung 40.3% | NCI-H226 lung 73.5% | NCI-H322M lung 55.7% | NCI-H460 lung 57.7% | HOP-92 NSCLC 53.8% | NCI-H522 lung 63.3% | A549/ATCC NSCLC 45.5% | 786-0 renal 128% | COLO 205 colon 102%
active: HOP-62 NSCLC 7.16%

CC1=C2[C@@H](CC1)[C@]1(C)O[C@@](C(C)C)(C[C@H]1O)[C@H]2OC(=O)C1CC1c1ccccc1 (stereo not given in full)
inactive: NCI-H23 lung 102% | NCI-H226 lung 75.6% | NCI-H322M lung 109% | HOP-62 NSCLC 81.7% | NCI-H460 lung 102% | HOP-92 NSCLC 73.3% | NCI-H522 lung 72.7% | A549/ATCC NSCLC 76.5% | 786-0 renal 97.9% | COLO 205 colon 90.5%

Cn1cc(-c2csc(-c3cn(CCN4CCOCC4)c4ccccc34)n2)c2cccnc21
inactive: NCI-H23 lung 62.6% | NCI-H226 lung 41.4% | NCI-H322M lung 84.8% | HOP-62 NSCLC 55.3% | NCI-H460 lung 75.3% | HOP-92 NSCLC 48.6% | NCI-H522 lung 40.6% | A549/ATCC NSCLC 63% | 786-0 renal 75.5% | COLO 205 colon 51.2%

C=CCc1cc2c(cc1OCC)OCO2
inactive: NCI-H23 lung 95.6% | NCI-H226 lung 99.3% | NCI-H322M lung 114% | HOP-62 NSCLC 64.7% | NCI-H460 lung 102% | HOP-92 NSCLC 81.1% | NCI-H522 lung 74.5% | A549/ATCC NSCLC 88.9% | 786-0 renal 92.4% | COLO 205 colon 108%

CC[CH2][Sn]([Cl])([Cl])[CH2]CC
active: NCI-H522 lung -87.2%
inactive: NCI-H23 lung 76.9% | NCI-H226 lung 86.4% | NCI-H322M lung 131% | HOP-62 NSCLC 82.4% | NCI-H460 lung 107% | HOP-92 NSCLC 110% | A549/ATCC NSCLC 99.3% | 786-0 renal 73.8% | COLO 205 colon 44.2%

O=C1CN=C(c2ccc(Cl)cc2)c2sccc2N1
inactive: NCI-H23 lung 98% | NCI-H226 lung 93.6% | NCI-H322M lung 91.2% | HOP-62 NSCLC 106% | NCI-H460 lung 108% | HOP-92 NSCLC 97.4% | NCI-H522 lung 82.5% | A549/ATCC NSCLC 101% | 786-0 renal 103% | COLO 205 colon 123%

Cc1cc(C)c(CBr)c(C)c1
inactive: NCI-H23 lung 100% | NCI-H226 lung 92.8% | NCI-H322M lung 92.4% | HOP-62 NSCLC 104% | NCI-H460 lung 109% | HOP-92 NSCLC 87.5% | NCI-H522 lung 90.2% | A549/ATCC NSCLC 95.1% | 786-0 renal 99.2% | COLO 205 colon 107%

O=C1C2C(C(=O)[N]1[Hg][c]1cccs1)C1(Cl)C(Cl)=C(Cl)C2(Cl)C1(Cl)Cl (stereo not given)
inactive: NCI-H226 lung 97.1% | NCI-H322M lung 78.3% | HOP-62 NSCLC 10.5% | NCI-H460 lung 52.7% | A549/ATCC NSCLC 80.4%
active: NCI-H23 lung -1.96% | HOP-92 NSCLC -51.4% | NCI-H522 lung -89.8% | 786-0 renal -90.2% | COLO 205 colon -71.4%

c1ccc(CSC(c2ccccc2)c2ccccc2)cc1
inactive: NCI-H23 lung 101% | NCI-H226 lung 111% | NCI-H322M lung 119% | HOP-62 NSCLC 116% | NCI-H460 lung 105% | HOP-92 NSCLC 76.2% | NCI-H522 lung 97.6% | A549/ATCC NSCLC 103% | 786-0 renal 91.3% | COLO 205 colon 101%

Nc1ccc(OCCNS(=O)(=O)c2cccc(S(=O)(=O)F)c2)c(Cl)c1
inactive: NCI-H23 lung 95.5% | NCI-H226 lung 96.5% | NCI-H322M lung 87.5% | HOP-62 NSCLC 90% | NCI-H460 lung 102% | HOP-92 NSCLC 87.5% | NCI-H522 lung 74.6% | A549/ATCC NSCLC 84.8% | 786-0 renal 88.8% | COLO 205 colon 110%

Nc1ccc(-c2nc3cc(F)ccc3[se]2)cc1F
inactive: NCI-H23 lung 33.9% | NCI-H322M lung 72.6% | HOP-62 NSCLC 51.4% | NCI-H460 lung 11.7% | HOP-92 NSCLC 66% | NCI-H522 lung 64.2% | A549/ATCC NSCLC 39.9% | 786-0 renal 101% | COLO 205 colon 56.2%
active: NCI-H226 lung -13.2%

ClCCN(CCCl)c1nc(Cl)c(C2CC(c3ccccc3)=NN2c2cc(Cl)cc(Cl)c2)s1 (stereo not given)
inactive: NCI-H23 lung 99.7% | NCI-H226 lung 99.6% | NCI-H322M lung 97.8% | HOP-62 NSCLC 111% | NCI-H460 lung 99.3% | HOP-92 NSCLC 113% | NCI-H522 lung 97.6% | A549/ATCC NSCLC 94.7% | 786-0 renal 100% | COLO 205 colon 121%

COc1cc2c(cc1OCc1ccccc1)C(CC(C)C)=[N+](C)CC2
inactive: NCI-H23 lung 56.4% | NCI-H226 lung 81.2% | NCI-H322M lung 97.8% | HOP-62 NSCLC 88.2% | NCI-H460 lung 92.1% | HOP-92 NSCLC 77.7% | NCI-H522 lung 66.3% | A549/ATCC NSCLC 61% | 786-0 renal 95.6% | COLO 205 colon 56.9%

Clc1ccc(N2COOC3(OOC2)C2CC4CC(C2)CC3C4)cc1
active: HOP-92 NSCLC -23.1% | NCI-H522 lung -53.2% | 786-0 renal -4.34%
inactive: NCI-H23 lung 22% | NCI-H226 lung 95.8% | NCI-H322M lung 76.4% | HOP-62 NSCLC 45.9% | NCI-H460 lung 61.5% | A549/ATCC NSCLC 47.4% | COLO 205 colon 101%

CCOC(=O)[C@@H](C)C[C@H](Cc1ccccc1)NC(=O)c1csc([C@@H](C[C@H](C(C)C)N(C)C(=O)[C@@H](NC(=O)[C@H]2CCCCN2C)C(C)(C)CC)OC(C)=O)n1
active: NCI-H226 lung -41.7% | NCI-H460 lung -10.1% | NCI-H522 lung -32.8% | 786-0 renal 1.55% | COLO 205 colon -62.6%
inactive: NCI-H23 lung 26.9% | NCI-H322M lung 34.4% | HOP-62 NSCLC 18.8% | HOP-92 NSCLC 16% | A549/ATCC NSCLC 10.1%

Cc1cc(NC(=O)NCc2ccc(N3C(N)=NC(N)=NC3(C)C)cc2)ccc1S(=O)(=O)F
active: NCI-H460 lung 4.48% | A549/ATCC NSCLC -3.03%
inactive: NCI-H23 lung 29.2% | NCI-H226 lung 101% | NCI-H322M lung 54.7% | HOP-62 NSCLC 23.4% | HOP-92 NSCLC 88.9% | NCI-H522 lung 16.5% | 786-0 renal 26.2% | COLO 205 colon 29.3%

C[C@]12CCc3nc(Nc4ccccc4F)sc3C1=CC[C@@H]1[C@@H]2CC[C@]2(C)C(=O)CC[C@@H]12
inactive: NCI-H23 lung 77.7% | NCI-H226 lung 85.9% | NCI-H322M lung 86.5% | HOP-62 NSCLC 87.2% | NCI-H460 lung 60.3% | HOP-92 NSCLC 116% | NCI-H522 lung 79.1% | A549/ATCC NSCLC 76.7% | 786-0 renal 38.5% | COLO 205 colon 75.7%

O=C(Nc1ccncc1F)c1cn(CC2CC2)c2ccccc12
inactive: NCI-H23 lung 101% | NCI-H226 lung 83.7% | NCI-H322M lung 109% | HOP-62 NSCLC 108% | NCI-H460 lung 101% | HOP-92 NSCLC 123% | NCI-H522 lung 92.3% | A549/ATCC NSCLC 98.5% | 786-0 renal 97.6% | COLO 205 colon 112%

CCCCOc1ccc(C(N)Cc2ccccc2)cc1 (stereo not given)
inactive: NCI-H23 lung 104% | NCI-H226 lung 112% | NCI-H322M lung 92.4% | HOP-62 NSCLC 107% | NCI-H460 lung 95.5% | HOP-92 NSCLC 41% | NCI-H522 lung 93% | A549/ATCC NSCLC 90% | 786-0 renal 75.3%
active: COLO 205 colon -43.2%

C[C@]12CC[C@H]3[C@@H](C[C@@H]4SC(Nc5ccccc5)=N[C@@]45CC(O)CC[C@]35C)[C@@H]1CCC2O (stereo not given in full)
inactive: NCI-H23 lung 67.3% | NCI-H226 lung 63.9% | NCI-H322M lung 78.4% | HOP-62 NSCLC 34.2% | HOP-92 NSCLC 104% | NCI-H522 lung 25.8% | A549/ATCC NSCLC 57.1% | COLO 205 colon 57.1%
active: NCI-H460 lung 6.06% | 786-0 renal -49.7%

COC(=O)[C@@H](C)C[C@H](Cc1ccccc1)NC(=O)c1csc([C@@H](C[C@H](C(C)C)N(C)C(=O)[C@@H](NC(=O)[C@H]2CCCCN2C)C2CCCCC2)OC(C)=O)n1
inactive: NCI-H23 lung 16.1% | NCI-H226 lung 20.5% | NCI-H322M lung 34.1% | A549/ATCC NSCLC 11.4%
active: HOP-62 NSCLC -19.8% | NCI-H460 lung 1.05% | HOP-92 NSCLC -13.2% | NCI-H522 lung -32.1% | 786-0 renal 3.22% | COLO 205 colon -75.7%
